Bioassay records (PubChem BioAssay)
Most compounds without a hit are left out; they make up all but 5.5% or so of the library.
CBFb-RUNX1 inh = qHTS Assay for Compounds Blocking the Interaction Between CBF-beta and RUNX1 for the Treatment of Acute Myeloid Leukemia. 230,000 tested, under 10 active. Runt-related transcription factor 1 (Homo sapiens) + Core-binding factor subunit beta …. AID 1477, 2009. AlphaScreen CBFb-His/RUNX1-biotin binding, biochemical. Potency, µM (series often up to 59.8 µM), inactives show top-dose activity, negative = inhibition, hits mostly inhibitors; also: % of control where 0% means no effect
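Compounds were screened at multiple concentrations against a preformed CBF-beta(His)/RUNX1(biotin) complex (30 nM of each) for 15 min at room temperature, followed by 90 min with nickel and streptavidin beads and AlphaScreen reading.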
RORgamma inh = qHTS for inhibitors of ROR gamma transcriptional activity. 310,000 tested, 5.4% active. Drosophila S2 Gal4-RORgamma UAS-luciferase reporter, 20 h. AID 2551, 2010. Potency, µM (highest dose often 53.6 µM), without a hit: top-dose activity change, negative = inhibition, usual class: inhibitors; also: potency is read from the fitted curve at half-maximal effect; % is scaled to controls: 0 for no effect and ±100 for the full control effect; nearly all actives have a fitted effect of over 60% in size
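In this cell-based reporter format, copper sulfate (700 uM final) drives Gal4–ROR gamma fusion expression from a metallothionein promoter in Drosophila Schneider cells; compounds preincubated 1 hr, reporter read after 20 hr at ambient temperature.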
Six1-Eya2 blk = qHTS Assay for Inhibitors of the Six1/Eya2 Interaction. Homeobox protein SIX1 (Homo sapiens) + Protein phosphatase EYA2 (Homo sapiens), …. AlphaScreen GST-Six1/His-Eya2 binding, biochemical; stronger effect = lower value. activity change, % (no concentration beside the values). 360,000 tested, 0.56% active. AID 651725, 2012; in the data active = activity change below about -65%; inconclusive = mostly about -30% to -63%; also: % is scaled to controls: 0 for no effect and ±100 for the full control effect
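Six1/Eya2 binding was read as AlphaScreen signal after compounds were pinned into GST-Six1 plus His-tagged Eya2 (5X stock 250/500 nM) in pH 8.0 Tris/NaCl/TCEP buffer, beads added, then incubated 1 h, 37 C, dark.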
MBNL1-CUG inh = qHTS Assay for Inhibitors of MBNL1-poly(CUG) RNA binding; Muscleblind-like protein 1 (Homo sapiens), Q9NR56; TR-FRET MBNL1-His/biotin-(CUG)12 binding, 665/545 ratio; Potency, µM (series often up to 57.5 µM), for inactives: at the highest dose activity change, negative = inhibition, actives largely listed as inhibitors; 280,000 tested, 0.036% active; AID 2675, 2010; active = well fitted inhibition curve with a large enough effect in the signal ratio, with a control signal flat, not every such curve was filed as active; inconclusive = small, poorly fitted or top-dose-only effect, or effect the other way, or a change in a side signal; inactive = no such curve, though single readings can be large or run the other way; the % refers to the signal ratio; also: potency is read from the fitted curve at half-maximal effect; % is scaled to controls: 0 for no effect and ±100 for the full control effect
Target sequence (Q9NR56 whole entry, looked up): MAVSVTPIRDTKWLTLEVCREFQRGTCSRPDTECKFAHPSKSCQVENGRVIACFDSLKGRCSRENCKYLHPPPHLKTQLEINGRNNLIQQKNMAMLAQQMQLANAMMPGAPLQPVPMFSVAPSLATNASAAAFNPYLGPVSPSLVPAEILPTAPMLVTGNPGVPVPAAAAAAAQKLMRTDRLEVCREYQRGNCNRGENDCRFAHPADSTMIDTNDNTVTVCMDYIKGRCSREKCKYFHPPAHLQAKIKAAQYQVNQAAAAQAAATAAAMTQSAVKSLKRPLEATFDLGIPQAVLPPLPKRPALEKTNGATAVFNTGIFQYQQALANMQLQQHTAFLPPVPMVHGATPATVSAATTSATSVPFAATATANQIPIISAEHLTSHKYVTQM
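Ratiometric TR-FRET (665 over 545 nm, excitation 340 nm) tracks disruption of MBNL1-His/biotin-(CUG)12 complex after 60 min at room temperature, with compounds at 92 nM to 58 uM final.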
CtBP-E1A blk = qHTS Assay for Inhibitors of the CtBP/E1A Interaction; CtBP / adenovirus E1A interaction (AlphaScreen); AlphaScreen GST-E1A/His-CtBP binding, 1536-well; stronger effect = lower value; activity change, % (test concentration not listed); 340,000 tested, 0.49% active; in the data active = activity change below about -65%; inconclusive = mostly about -30% to -63%; also: % is scaled to controls: 0 for no effect and ±100 for the full control effect
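Homogeneous bead-based format: GST-tagged E1A captured on glutathione donor beads, His-tagged CtBP on nickel acceptor beads; compounds precede bead addition by 2 h at 37 °C.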
Gal4-VP16 FLuc = VP16 counterscreen qHTS for inhibitors of ROR gamma transcriptional activity. 310,000 tested, 3.5% active. Drosophila S2 Gal4-VP16 UAS-luciferase, luminescence, 20 h. Potency, µM (titrated, usually from 53.6 µM), for inactives: top-dose activity, negative = inhibition, most hits filed as inhibitors. AID 2546, 2010;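 also: Gal4-VP16 expression switched on by copper sulfate through the metallothionein promoter; potency is read from the fitted curve at half-maximal effect; % is scaled to controls: 0 for no effect and ±100 for the full control effect; nearly all actives have a fitted effect of over 50% in size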
Active calls of the source: *; ? = inconclusive; nt = no result given; [ ] = remark or other dose. Unless noted, calls follow the shape of the dose curve; as a rule, active = well fitted curve in the direction sought with a large enough effect; inconclusive = small, poorly fitted or top-dose-only effect, or another doubt; inactive = no such curve, though single readings can be large; an effect the other way counts as inactive or inconclusive.

SMILES	CBFb-RUNX1 inh	RORgamma inh	Six1-Eya2 blk	MBNL1-CUG inh	CtBP-E1A blk	Gal4-VP16 FLuc
NC(=O)N/N=C/c1ccccc1OC(=O)c1cc2ccccc2oc1=O	nt	-36%	7	?	nt	0%
CN(C)CCNc1ncnc2c1ncn2[C@H]1CN(Cc2ccc(F)cc2)C[C@@H](CO)O1	nt	nt	9	nt	0	nt
O=C1C(=C2CCCCC2)SC(=S)N1Cc1ccco1	?	13µM*	-15	4%	-19	-1%
NNC(=O)c1sc2cc(C(F)(F)F)cnc2c1-c1cccs1	8%	10µM*	-7	-3%	3	?
COc1ccc([C@]23Cc4cc(OC)c(OC)cc4C(O2)c2c(cc(C)n(Cc4ccccc4)c2=O)O3)cc1	nt	5%[10 µM]	nt	14%[11.5 µM]	nt	?
Cc1ccc(C(=O)NCc2ccco2)cc1Br	-4%	24%	21	-6%	31	7%
Cc1cc(SCC#N)n2nc(C)c(-c3ccccc3)c2n1	-10%	1.3µM*	-4	13%	-2	2.5µM*
CC(OC(=O)C1CCCC1)C(=O)Nc1ncc(Cl)cc1Cl (configuration not stated)	nt	nt	5	nt	2	nt
CCCCN(C(=O)COC(=O)c1sccc1C)c1c(N)n(CCC)c(=O)[nH]c1=O	nt	nt	-5	nt	4	nt
Cc1ccccc1NC(=O)COC(=O)c1cc(S(=O)(=O)N2CCOCC2)ccc1C	nt	nt	-1	nt	6	nt
O=C(/C=C/Nc1ccc([N+](=O)[O-])cc1Br)c1cccc2ccccc12	-2%	2.5µM*	4	1%	-1	?
c1ccc2c(N3CCOCC3)nc(-c3ccncc3)nc2c1	2%	23%	2	-19%	-8	-16%
Cn1c(/C=N/c2nc3ccccc3[nH]2)nc2ccccc21	-6%	18µM*	-8	-8%	?	?
CCc1cccc2c(C(=S)N3CCCC3)c[nH]c12	0%	23%	-9	-1%	nt	-10%
COc1cc(/C=N/Nc2ncnc3sc4c(c23)CCC4)ccc1O	-3%	-10%[10 µM]	-68*	nt	-83*	?
O=C(NC1CCCC1)C1c2ccccc2OCC(=O)N1Cc1ccco1 (configuration not stated)	nt	nt	-4	nt	3	nt
COc1ccc(C(=O)N2CCC3(CCCN(Cc4ccccc4OC)C3)CC2)cc1	nt	-12%	nt	nt	nt	-6%
Cc1ccc(C(=O)NC(=S)Nc2ccccc2N2CCCC2)cc1[N+](=O)[O-]	-3%	?	?	nt	-29	?
COc1ccccc1C(C[N+](=O)[O-])c1c(N)n(C)c(=O)n(C)c1=O (configuration not stated)	2%	?	21	-15%	nt	14µM*
Cc1ccc(/C=N/NC(=O)c2c(C)nc3ccc(Br)cn23)cc1	nt	7.1µM*	-2	3%	nt	?
Cc1ccccc1C(=O)NNC(=O)C(=O)Nc1cccc(Cl)c1C	-4%	32%	-2	3%	4	?
Cc1cc(C)n(-c2nc(NCC(C)O)c3c4c(sc3n2)COC(C)(C)C4)n1 (configuration not stated)	-2%	3.2µM*	-4	-6%	-4	10µM*
O=C(COC(=O)c1n[nH]c2ccccc12)Nc1ccc(S(=O)(=O)N2CCCC2)cc1	-1%	-42%	-1	5%	-4	10µM*
CN(C)CCCn1cnc2c(c1=N)C(c1ccccc1)c1ccc3ccccc3c1O2 (configuration not stated)	nt	18µM*	-1	-4%	nt	?
CNC(=S)N/N=C/c1c(C)cccc1Cl	2%	2.2µM*	-10	-9%	-19	4µM*
COCCNC(=S)N/N=C/c1c2ccccc2cc2ccccc12	nt	7.1µM*	-8	?	0	?
Cc1ccc(NC(=O)c2nc[nH]c2C(=O)NCC(=O)OC(C)(C)C)cc1	1%	6.3µM*	1	-6%	-2	?
CC(=O)NNc1nc(-c2ccccc2)cs1	-8%	2%	0	-2%	1	-6%[10 µM]
